# Screening results from PubChem BioAssay.
# Mtb RmlCD inh – blocks M. tuberculosis RmlC and RmlD coupled enzymes. P9WH09+P9WH11. inhibition, % at 3.6 µM. RmlC+RmlD coupled enzyme assay, percent inhibition; primary screen in compound mixtures. 160,000 tested, 0.03% active; in the data active means inhibition mostly above about 34%, no sharp cut-off; inconclusive means no clear call, values can overlap the other calls; inactive means mostly below about 22%
# Target sequence (P9WH09 whole entry, looked up): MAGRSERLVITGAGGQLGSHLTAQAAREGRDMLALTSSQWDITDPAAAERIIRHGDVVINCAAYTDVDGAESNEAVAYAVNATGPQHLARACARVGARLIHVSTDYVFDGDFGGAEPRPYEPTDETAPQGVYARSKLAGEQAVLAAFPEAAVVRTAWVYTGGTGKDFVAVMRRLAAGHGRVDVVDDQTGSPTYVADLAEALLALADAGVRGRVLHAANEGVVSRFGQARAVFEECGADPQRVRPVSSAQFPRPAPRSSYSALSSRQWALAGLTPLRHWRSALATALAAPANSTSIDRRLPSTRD
# Target sequence (P9WH11 whole entry, looked up): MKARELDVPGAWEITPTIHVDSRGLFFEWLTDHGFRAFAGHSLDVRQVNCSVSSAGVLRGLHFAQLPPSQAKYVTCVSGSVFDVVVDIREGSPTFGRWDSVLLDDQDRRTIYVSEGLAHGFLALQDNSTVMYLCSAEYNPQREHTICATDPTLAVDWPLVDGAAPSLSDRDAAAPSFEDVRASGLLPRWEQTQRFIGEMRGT
# YopH PTP inh – blocks Yersinia enterocolitica YopH tyrosine phosphatase; fluorescence Ex485/Em525; inhibition, % (concentration not given with the values); 140,000 tested, 0.16% active; AID 898; in the data active means inhibition above about 50%
# Starred values were filed as active, the others as inactive; ? = inconclusive; / = no result given. The sample as a whole holds a higher share of hits than the screen did.
SMILES,Mtb RmlCD inh,YopH PTP inh
CC(CC(=O)Nc1ccc(S(=O)(=O)N2CCOCC2)cc1)c1ccccc1 (stereo not drawn),-1,/
O=C(NCC1CCCO1)C(c1ccccn1)N(Cc1ccccc1Cl)C(=O)CN1C(=O)c2ccccc2S1(=O)=O (stereo not drawn),2,/
O=C(/C=C/c1ccc(O)cc1)c1ccc(NC2=C(N3CCCCC3)C(=O)c3ccccc3C2=O)cc1,-6,93*
FC(F)Oc1ccc(NC(=S)NCc2ccccc2)cc1,3,-21
O=C(O)c1cccc(-c2ccc(/C=N/n3cnc4sc5c(c4c3=O)CCCC5)o2)c1,-2,/
CCc1ccc(C(=O)COC(=O)c2cccnc2Cl)cc1,-11,/
CCN(CC)c1ccc(C=Nc2ccccc2)c(O)c1,/,52*
O=C(N/N=C/c1ccc(F)c(F)c1)c1cc2c(s1)-c1ccccc1CC2,16,-31
Cn1c2c(c(=O)n(C)c1=O)C(c1ccc(Cl)cc1)C(C#N)=C(N)O2 (stereo not drawn),-3,19
CC(C)(C)c1cc(C(=O)Nc2ccccc2)ccn1,3,-39
[O-]/[N+](=C\c1ccncc1)c1ccccc1,3,59*
O=C(/C=C/c1ccc(O)cc1)c1ccccc1,17,/
Cc1cc(C)nc(SCC(=O)Nc2sc3c(c2C#N)CCC(C)C3)n1 (stereo not drawn),/,93*
COc1ccc(N2C(=O)[C@@H]3[C@H](C2=O)[C@H]2c4ccccc4C=CN2[C@@H]3C(C)=O)cc1,/,61*
CCOC(=O)CNC(=S)N1CCn2c(nc3ccccc32)C1,-14,/
Cc1ccc(S(=O)(=O)Nc2ccc(O)c(Sc3ncn[nH]3)c2)cc1,-11,/
Cc1ccc(C)c(-n2c3nc(=O)n(C)c(=O)c-3cc3ccccc32)c1,13,/
CCOC(=O)CNc1c(-c2ccc(Cl)cc2)nc2cnccn12,/,-12
CCOC(=O)c1c(C)oc2c1c(C=NCC1CCCO1)c(O)c1ccccc12 (stereo not drawn),-3,44
CNC(=O)c1cc2c(s1)-c1ccccc1CC2,57*,/
O=C(NNS(=O)(=O)c1ccc2ccccc2c1)c1cc(-c2ccccn2)nc2ccccc12,9,-5
CC(=O)c1cc(-c2ccccc2)n(CCC(=O)NC(C)(C)C)c1C,-10,/
Cc1c(N2C(=O)/C(=C3/C(=O)N(C)c4ccccc43)SC2=S)c(=O)n(-c2ccccc2)n1C,-6,-29
Cc1ccc(NC2=C(N3CCCCC3)C(=O)c3ccccc3C2=O)cc1,/,76*
CCCC(=O)OCCNc1cc(SCc2ccco2)c2nonc2c1[N+](=O)[O-],2,37
SMILES,Mtb RmlCD inh,YopH PTP inh
CCOC(=O)c1c(NC(=O)c2nn(CC)cc2Br)c(C#N)nn1-c1ccccc1,24,52*
O=C(c1cccs1)c1no[n+]([O-])c1C(=O)c1cccs1,/,87*
CC1CC(C)CN(CCOc2ccc(Br)cc2)C1 (stereo not drawn),/,11
COC1=C(Nc2ccc(C)cc2)C(=O)c2ccccc2C1=O,4,-2
O=C(Cc1nc2ccccc2[nH]1)c1ccc(Br)cc1,-9,/
Cn1c(COc2ccccc2)nnc1SCc1nc2ccccc2[nH]1,-5,71*
COc1cccc(/C=C/c2nc3c(cnn3-c3ccccc3)c(=O)[nH]2)c1,35*,/
COc1ccccc1NC(=O)N1CCC(C(=O)c2ccc(F)cc2)CC1,-7,56*
Cc1ccc(C)c(S(=O)(=O)Nc2ccc(O)c(Sc3ncn[nH]3)c2)c1,-3,/
CCOC(=O)Cn1nc(-c2ccccc2)nc1-c1ccccc1,52,-9
COc1cc(C2C(C(=O)OC(C)C)=C(C)Nc3[nH]c(=O)[nH]c(=O)c32)ccc1O (stereo not drawn),13,51*
COC(=O)N(NC(=O)C(O)(CCC(C)C)CCC(C)C)c1ccccc1,/,70*
CCOC(=O)Cn1nc(C)n(-c2c(C)cccc2C)c1=O,5,/
Cc1ccc(S(=O)(=O)/N=C2/C=C(Sc3ncn[nH]3)C(=O)c3ccccc32)cc1,/,100*
COc1ccccc1NC(=O)N1CCCC1,9,/
O=C(c1ccc(Br)o1)N1CCc2ccccc21,-62,/
Cc1ccc2c(c1)c1ncnc(N3CCOCC3)c1n2C,96*,-35
COC(=O)C1=C(C)Nc2[nH]c(=S)[nH]c(=O)c2C1c1ccc(O)cc1 (stereo not drawn),-14,/
O=C(O)COc1ccc(/C=N/NC(=O)Cc2ccc(Cl)cc2)cc1,2,/
O=C(c1ccc(S(=O)(=O)N2CCCCC2)cc1)N1CCN(CCN2C(=O)c3cccc4cccc(c34)C2=O)CC1,-10,/
Cc1cccc(C)c1OCC(=O)Nc1ccc(N2CCOCC2)cc1,4,/
COc1ccc(C(=O)c2no[n+]([O-])c2C(=O)c2ccc(OC)cc2)cc1,13,-8
CCOC(=O)N/N=C/c1ccc(N(CC)CC)cc1O,5,-26
CC(=O)Nc1nonc1-c1nc2ccccc2n1CCC(C)C,-12,-39
CN(C)c1ccc(-c2nnn(CC(=O)NCc3ccc4c(c3)OCO4)n2)cc1,-7,/
SMILES,Mtb RmlCD inh,YopH PTP inh
Cc1cc(/C=N/N2CCN(C)CC2)c(C)n1-c1ccc(Cl)cc1,-13,/
CCOC(=O)CNc1c(-c2ccc(F)cc2)nc2cnccn12,51*,-18
O=C(Nc1ccc2ccccc2c1)N1CCCN(CCOc2ccccc2)CC1,1,/
COc1ccc(N=C2O/C(=C/c3sc(=S)n(CC4CCCO4)c3O)N=C2C#N)cc1 (stereo not drawn),4,/
CN(C1=C(N2CCCCC2)C(=O)c2ccccc2C1=O)c1ccccc1,/,8
Oc1ccc(Nc2nc3ccccc3nc2Nc2ccc(O)cc2)cc1,-5,70*
O=C1Nc2ccccc2/C1=N\c1sc2c(c1C(=O)Nc1ccccc1)CCCC2,/,-26
O=C(c1ccccc1)c1ccncc1,/,-30
Oc1ccccc1C1CC(c2cccs2)=NC(c2cccc(Br)c2)N1 (stereo not drawn),-12,/
O=c1[nH]c(/C=C/c2ccc(Br)cc2)nc2c1cnn2-c1ccccc1,-7,/
CCOC(=O)c1c(C)oc2c1c(C=NCc1ccccn1)c(O)c1ccccc12,4,57*
Cc1ccc(C(=O)N2C(=S)C(c3ccc(F)cc3)=NC23CCN(C)CC3)cc1,-15,77*
O=C(O)c1cc([N+](=O)[O-])c(NCCC2=CCCCC2)c([N+](=O)[O-])c1,7,/
CN1C(=O)C(Cc2cccc3ccccc23)C(=O)N(C)C1=O,-8,55*
CCOc1ccccc1NC(=O)C1=C(C)NC(=S)NC1c1cccs1 (stereo not drawn),-10,-41
CN1C(=O)C(Cc2c[nH]c3ccccc23)C(=O)N(C)C1=O,/,-26
CC(=O)N1C(=O)/C(=C2\SC(=S)N(c3c(C)n(C)n(-c4ccccc4)c3=O)C2=O)c2ccccc21,?,99*
C/C(=N/NC(=O)c1ccco1)c1ccc(NC(=O)c2ccc(F)cc2)cc1,/,-29
CCN(CC)c1ccc(N=Cc2ccc(N(CC)CC)cc2O)cc1,/,-17
Cc1ccc(NC(=O)c2ccnc(C(C)(C)C)c2)cc1,/,68*
O=C(CSc1ccc(-c2ccncc2)nn1)N1CCN(c2ccccc2)CC1,4,/
O=C(Nc1nc2ccccc2s1)c1cc(-c2ccco2)nc2ccccc12,37*,23
CCC(=O)Nc1nonc1-c1nc2ccccc2n1CCC(C)C,-6,57*
CCOc1ccccc1NC(=O)N1CCC(C(=O)c2ccc(F)cc2)CC1,-4,-18
CCOc1ccc(S(=O)(=O)Nc2ccc(O)c(Sc3ncn[nH]3)c2)cc1,5,-24
Cc1cccn2c(=O)c(C=Nc3ccccc3)c(NCCO)nc12,55*,-46
COc1cc(C(=O)NCc2nnc(SCC(=O)N3CCOCC3)o2)cc(OC)c1OC,-10,/
